According to ChEMBL document CHEMBL3433997, “St. Jude Leishmania screening dataset” (2016):

Assays:
Assay type in all cases: functional
[1] = target: Solute carrier family 2, facilitated glucose transporter member 1 (Homo sapiens) (UniProt P11166); test: ST_JUDE_LEISH: Cytotoxicity at 2uM final concentration against transgenic Leishmania Mexicana promastigotes LmGLUT1 that are glucose transport deficient and complemented with the human glucose transporter GLUT1. Activity is measured by DNA content using SYBR green in vitro
[2] = target: Hexose transporter 1 (Plasmodium falciparum) (UniProt O97467); test: ST_JUDE_LEISH: Cytotoxicity at 2uM final concentration against transgenic Leishmania Mexicana promastigotes LmPfHT that are glucose transport deficient and complemented with the Plasmodium falciparum hexose transporter. Activity is measured by DNA content using SYBR green in vitro
[3] = target: Glucose transporter (Leishmania mexicana) (UniProt O61059); test: ST_JUDE_LEISH: Cytotoxicity at 2uM final concentration against transgenic Leishmania Mexicana promastigotes LmGT2 that are glucose transport deficient and complemented with the L. Mexicana glucose transporter 2. Activity is measured by DNA content using SYBR green in vitro

Solute carrier family 2, facilitated glucose transporter member 1 (Homo sapiens), sequence (P11166 whole entry): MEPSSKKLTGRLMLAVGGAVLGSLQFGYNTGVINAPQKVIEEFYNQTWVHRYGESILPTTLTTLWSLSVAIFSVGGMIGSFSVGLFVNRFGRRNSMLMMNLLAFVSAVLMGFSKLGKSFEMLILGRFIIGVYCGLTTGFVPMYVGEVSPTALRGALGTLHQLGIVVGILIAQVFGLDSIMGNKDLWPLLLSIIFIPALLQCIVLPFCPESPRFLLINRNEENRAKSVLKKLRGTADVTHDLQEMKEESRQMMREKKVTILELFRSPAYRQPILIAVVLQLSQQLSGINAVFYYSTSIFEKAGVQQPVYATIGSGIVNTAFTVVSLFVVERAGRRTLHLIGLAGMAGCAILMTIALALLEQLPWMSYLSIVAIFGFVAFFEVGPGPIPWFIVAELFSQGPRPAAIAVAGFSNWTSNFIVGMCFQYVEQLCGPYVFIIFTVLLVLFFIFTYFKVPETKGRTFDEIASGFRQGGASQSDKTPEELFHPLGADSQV

Compound | inhibition [1] | inhibition [2] | inhibition [3]
CC(=O)Nc1ccc(OCCCCN(Cc2ccccc2C(F)(F)F)c2ccc(C#N)c(C(F)(F)F)c2)cc1 | 1.93% | 6.69% | 7.15%
CCCCCCCN1CC[C@@H](CCCc2ccnc3ccc(OCCC4CCNCC4)cc23)[C@@H](CC)C1 | 7.73% | 7.46% | 6.53%
O=[N+]([O-])c1ccc(-c2ccc(C=NNc3nc(Nc4ccccc4)nc(Nc4ccccc4)n3)o2)cc1 | 0.91% | -0.88% | -1.48%
Cc1cnc2ccc(NS(=O)(=O)c3ccc4c(Cl)cccc4c3)cc2c1N1CCNCC1 | 1.16% | 1.37% | 1.37%
COc1ccc(CNCc2ccc(F)cc2)cc1-c1cccc(S(=O)(=O)NCCN2CCCC2)c1 | 0.82% | 0.14% | 1.01%
CSc1nnc2n(Cc3ccccc3)c(=O)c3c(n12)-c1ccccc1CC31CCCCC1 | 2.53% | 0.86% | 0.02%
CCCCCCN1CCC(NCc2cccc3ccccc23)CC1 | 7.18% | 12.1% | 13.7%
CCOC(=O)c1c(C)noc1Nc1ccc(OC)cc1 | 1.87% | 2.32% | 2.21%
CN1CCN(c2cccc(Nc3nccc(NCC(O)c4ccccc4)n3)c2)CC1 (stereo unspecified) | 1.83% | 1.6% | 0.06%
O=C(NCCCCN1CCC(C(c2ccccc2)c2ccccc2)CC1)c1ccc(NC(=O)c2ccc(Cl)cc2)cc1 | -0.78% | -0.4% | -1.74%
O=C(Nc1ccc(-c2cncc(NCCCN3CCCC3)c2)cc1)c1ccccc1 | 1.36% | 1.48% | 1.55%
c1ccc(C(c2ccccc2)N2CCN(C(c3cccnc3)c3nnnn3C3CCCC3)CC2)cc1 (stereo unspecified) | 4.64% | -0.82% | -1.23%
